# In PubChem BioAssay (NCI):
# Compounds without any hit were thinned out: in the full panel of roughly 83,000, 20% have a hit.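 Compound tested at a single concentration for 48 hours in 96-well plates; a percent growth value below 10 was scored as active.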 A number with no mark means an inactive call. Calls of active or inactive are those of the source.
# Test system: IGROV1 ovarian
# Assay: NCI-60 one-dose screen, 48 h (100 = growth as untreated, 0 = no growth, -100 = all killed)
# Details: 10 µM unless noted
row,SMILES,growth
1,CC1=C(C(=O)Nc2ccccc2)C(c2cccc3ccccc23)n2c(nc3ccccc32)N1 (configuration not stated),68%
2,COc1ccc(NC(=O)CSc2nnc(-c3ccc(-c4nc5ccccc5[nH]4)cc3)o2)cc1,35.6%
3,COc1cc2cc(C(=O)N3C[C@@H](CCl)c4c3cc(OC(=O)N(C)CCSSCCN3CCOCC3)c3ccccc43)[nH]c2c(OC)c1OC,-27.6% (active)
4,CC(=O)C[n+]1cccc2c3ccccc3ccc21,95.2%
5,CC[C@]12C=CCN3CC[C@]4(C(=C(C(=O)OC)C1)Nc1cc(OC)c([C@@H]5[C@H]6O[C@H]6[C@@]6(CC)CC(C(=O)OC)=C7Nc8cc(O)ccc8[C@@]78CCN5[C@@H]68)cc14)[C@@H]32,1.62% (active)
6,Cc1ccccc1Nc1nnc(-c2c[nH]c3ccccc23)o1,20.8%
7,COc1cncc(-c2ccc3ncnc(N4CCc5ccc(Cl)cc54)c3c2)c1,-63.4% (active)
8,Clc1ccc2c(NCCNC34CC5CC(CC(C5)C3)C4)ccnc2c1,-55.6% (active)
9,Cn1cc(-c2cc(N)n3nc(-c4c[nH]c5ccccc45)cc3n2)c2cc(Br)ccc21,-70.6% (active)
10,Cc1nn(-c2ccccc2)c2nc(C)n(CC(=O)N/N=C/c3cccc([N+](=O)[O-])c3)c(=O)c12,91.8%
11,Cc1ccc(S(=O)(=O)Nc2ccc(-c3ccc4c(c3)NC(=O)/C4=C\c3ccc[nH]3)cc2)cc1,93.5%
12,O=C1c2cccc3c(N4CCN(c5ccccc5)CC4)ccc(c23)C(=O)N1c1cccc(-c2nn(-c3ccccc3)cc2-c2nc3ccccc3s2)c1,73.9%
13,COc1ccc(-c2cc(-c3cc(C(C)C)c(O)cc3C)nn2-c2ccc(S(N)(=O)=O)cc2)cc1,85.8%
14,Clc1ccc(-c2nc3c4c(-c5ccccc5)c(-c5ccccc5)n(Cc5ccccc5)c4ncn3n2)cc1,16.1%
15,Cc1ccc(-c2cc(C(=O)N=Nc3c(O)[nH]c4ccc(F)cc34)c3ccccc3n2)cc1,52.9%
16,COc1ccc(/C=C/c2nc3ccccc3n3c(-c4cccc([N+](=O)[O-])c4)nnc23)cc1,-69% (active)

row,SMILES,growth
1,O=C(c1ccc(O)cc1)C1[C@H](c2ccc(Cl)cc2)[C@@H](c2ccccc2)NC12C(=O)Nc1ccccc12 (some centres not stated),3.49% (active)
2,N#C/C(=C1/C(=O)Nc2ccccc21)c1nnc(NC(=O)c2ccc(-n3c(=O)[nH]c4ccccc4c3=O)cc2)s1,38.7%
3,CN(C(=O)CN1C(=O)/C(=C/c2ccco2)SC1=S)C1CCS(=O)(=O)C1 (configuration not stated),116%
4,COc1c2c(cc3c1C(CCc1ccccc1)N(C)CC3)OCO2 (configuration not stated),-4.07% (active)
5,COc1cc(C2CC(c3ccc(F)cc3)=Nc3c(N)nc(N)nc3N2)ccc1Oc1nc(Nc2ccc(F)cc2)nc(N(C)C)n1 (configuration not stated),51.7%
6,CC(C)C[C@H](NC(=O)CNC(=O)C[C@H]1O[C@@H]2OC3(C)CC[C@H]4[C@H](C)CC[C@@H]([C@H]1C)[C@@]24O3)B(O)O,10.7%
7,Cc1[nH]nc2ccc3nc(-c4cnn(CCO)c4)c4c(c3c12)CCCC4,44.5%
8,CCCN(CCC)S(=O)(=O)c1ccc(C(=O)O)cc1.CCCN(CCC)S(=O)(=O)c1ccc(C(=O)O)cc1.[Cl][Pt+2][Cl].[NH2-].[NH2-],7.54% (active)
9,COc1ccc(N=Nc2c(N)nn3c(-c4ccc5c(c4)C=S=C5)ccnc23)cc1,27%
10,O=C(NNC(=O)c1ccc(OCc2nc3ccc(Cl)cc3[nH]2)cc1)Nc1ccc(Cl)c(Cl)c1,84.5%
11,Cc1nc(Nc2ccccn2)sc1C1=NNC(c2ccccc2F)C1 (configuration not stated),64.2%
12,COc1ccc(-c2nc3ccccc3n2CC(=O)N=Nc2c(O)[nH]c3ccc(Br)cc23)cc1,60.3%
13,CC[C@]12C=CCN3CC[C@@]4(c5ccc(OC)cc5N(C)[C@H]4[C@@](O)(C(=O)OC)[C@@H]1OC(=O)CCC[P+](c1ccc(OC)cc1)(c1ccc(OC)cc1)c1ccc(OC)cc1)[C@@H]32,-92.1% (active)
14,COc1ccc(-c2cc(C(=O)N=Nc3c(O)[nH]c4ccc(Cl)cc34)c3ccccc3n2)cc1OC,93%
15,Fc1ccc(Nc2nnc(-c3c[nH]c4ccccc34)o2)cc1,50.8%
16,O=C(NN1C(=O)/C(=C/C=C/c2ccc([N+](=O)[O-])o2)SC1=S)c1ccc(O)cc1,-95.6% (active)
